Assay outcomes as filed in PubChem.
APP 5UTR inh – APP translation inhibition; SH-SY5Y APP 5'UTR-luciferase reporter, luminescence; inhibition, % at 2 µM; 190,000 compounds, 0.82% hits; AID 1285;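 active means inhibition above a set limit, derived from the sample mean plus 3 SD, cut at about 45% in these data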
Ba/F3 V617F tox – reduce viability of Ba/F3 cells dependent on JAK2V617F | 220,000 compounds, 1.1% hits | Ba/F3 EpoR-JAK2V617F viability, ATP luminescence | inhibition, % at 5.6 µM;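 active means inhibition above the campaign mean plus 3 SD over all tested compounds, cut at about 24% in these data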;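 further: cytokine-independent growth of Ba/F3 cells driven by EpoR plus mutant JAK2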
BaF3 tox – parental Ba/F3 viability inhibition as JAK2V617F counter-screen | CellTiter-Glo ATP luminescence | inhibition, % at 5.6 µM | 220,000 compounds, 1.1% hits | AID 1486;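 active means inhibition above a per-campaign cutoff, the mean inhibition of all tested compounds plus 3 SD, cut at about 27% in these data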
IEC-6 tox – counter-screen for KLF5 inhibitors: cytotoxicity in IEC-6 cells | IEC-6 cytotoxicity, luminescence viability | inhibition, % at 5 µM | 290,000 compounds, 0.78% hits | AID 1825; in the data active means inhibition above about 22%
KLF5 inhibitor – suppresses KLF5 promoter-driven expression; DLD-1 KLF5 promoter-luciferase reporter, luminescence; inhibition, % at 5 µM; 290,000 compounds, 0.23% hits; AID 1700;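 active means inhibition above a per-plate limit of that plate's mean compound inhibition plus 3 SD, cut at about 60% in these data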;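 further: higher means less KLF5 promoter-driven luciferase light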
aSyn 5UTR inh – MLPCN primary screen, SNCA 5' untranslated region; alpha-synuclein 5'UTR reporter, inhibitor activity; inhibition, % (tested at 7.5 µM); 300,000 compounds, 0.82% hits; AID 1813; in the data active means inhibition above about 60%;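 further: H4 neuroglioblastoma cells stably carrying SNCA 5'UTR luciferase fusion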
Large screens that a line does not name were inactive. In the library only some 2.1% were active in any assay of this set; here they are far more common.

COc1ccc(NS(=O)(=O)c2cccc(NC(=O)c3ccc(S(=O)(=O)N4CCCCCC4)cc3)c2)cc1	Ba/F3 V617F tox 42, BaF3 tox 44
O=C1C=CC(=O)N1c1ccc(OC(F)F)cc1	APP 5UTR inh 56 (no result: aSyn 5UTR inh)
COc1ccc(-c2nc(-c3cccs3)no2)cc1	aSyn 5UTR inh 83 (no result: APP 5UTR inh)
O=C(CSc1nnc(COc2ccc(Cl)cc2)o1)N1c2ccccc2CCc2ccccc21	Ba/F3 V617F tox 24.8, BaF3 tox 46.3, aSyn 5UTR inh inconclusive
CC1(C)N=C(N)N=C(N)N1c1ccc(F)cc1F	Ba/F3 V617F tox 29, BaF3 tox 36
O=C(/C=C/c1ccco1)NCc1ccc(F)cc1	none
CC(=O)Nc1ccc(NC(=O)C(C)OC(=O)C2CC3C=CC2C3)cc1 (configuration not stated)	BaF3 tox 57
CC1(C)OC(=O)C(=NNc2ccc(O)cc2)C(=O)O1	Ba/F3 V617F tox 36, BaF3 tox 53 (no result: aSyn 5UTR inh)
CC(Cn1cnc2ccccc21)C(=O)O (configuration not stated)	APP 5UTR inh 56
CCC(C)OC(=O)C[N+](C)(C)CCOC1CC2CCC1(C)C2(C)C (configuration not stated)	Ba/F3 V617F tox 82, BaF3 tox 74
Cc1ccc2oc(=O)c(/C=C(\O)C(C)(C)C)nc2c1	none
CC(=O)Nc1ccc(S(=O)(=O)N(C)c2ccccc2)cc1	none
Cc1cccc(N2CCN(C(=O)C3CCN(c4nnc(-n5cccc5)s4)CC3)CC2C)c1 (configuration not stated)	BaF3 tox 45.0
N#Cc1nc(COc2ccc(F)cc2)oc1N1CCC(Cc2ccccc2)CC1	APP 5UTR inh 66.0
CCOc1ccc(-n2c(-c3ccc(Cl)cc3)c[n+]3c2SCC3)cc1	Ba/F3 V617F tox 70, BaF3 tox 74
COc1ccccc1OC(=O)Cc1cccc2ccccc12	none (no result: APP 5UTR inh, Ba/F3 V617F tox, BaF3 tox)
Cc1ccccc1NC(=O)Cc1nc(COC(=O)c2cc([N+](=O)[O-])ccc2N)cs1	none (no result: APP 5UTR inh, Ba/F3 V617F tox, BaF3 tox)
O=C(c1nnsc1S(=O)c1ccc(Cl)cc1)N1CCOCC1 (configuration not stated)	APP 5UTR inh 48, Ba/F3 V617F tox 90, BaF3 tox 40
Cc1ccc2nc(NNC(=O)c3ccc4c(c3)OCCO4)sc2c1	none
C=CCn1c(SCC(=O)c2[nH]c(C)c(C(=O)OCC)c2C)nc2scc(-c3ccccc3)c2c1=O	aSyn 5UTR inh inconclusive
CCCCn1c(SCC(=O)N2c3ccccc3CCc3ccccc32)nc2c1c(=O)n(C)c(=O)n2C	aSyn 5UTR inh 74
O=C(NC1CC(=O)N(c2ccc3c(c2)OCCO3)C1)N1CCCCC1 (configuration not stated)	none (no result: APP 5UTR inh, Ba/F3 V617F tox, BaF3 tox, IEC-6 tox, KLF5 inhibitor)
Cc1n(C)c2cc(Cl)ccc2[n+]1Cc1ccccc1	Ba/F3 V617F tox 55.6, BaF3 tox 94.2
COc1ccccc1-c1ccc(SCc2ccc([N+](=O)[O-])cc2)nn1	none
CCc1cccc(NC(=O)CCCn2c(=O)[nH]c3ccsc3c2=O)c1	none (no result: APP 5UTR inh, Ba/F3 V617F tox, BaF3 tox)
CC1=C(C(=O)Nc2cccc(F)c2)C(c2ccsc2)C2=C(CC(C)(C)CC2=O)N1 (configuration not stated)	APP 5UTR inh 60, Ba/F3 V617F tox 81, BaF3 tox 49, IEC-6 tox 67
COc1ccccc1NC(=O)/C(C#N)=C/C=C/c1ccco1	APP 5UTR inh 87.6
CCC(=O)OCC(=O)N=c1sccn1Cc1ccccc1Cl	none (no result: APP 5UTR inh, Ba/F3 V617F tox, BaF3 tox)
CCOc1ccc(NC(=O)CCCc2cc(-c3ccc(OCC)cc3)on2)cc1	none
Cc1ccc(C(=O)/C=C/C(=O)c2ccc(C)cc2)cc1	APP 5UTR inh 66
S=C1SCN(Cc2cccnc2)CN1Cc1cccnc1	Ba/F3 V617F tox 86, BaF3 tox 51 (no result: APP 5UTR inh)
Cc1cc(/C=c2/sc3nc4ccccc4n3c2=O)c(C)n1-c1ccccn1	APP 5UTR inh 60, aSyn 5UTR inh 88
Cc1cccc(C(=O)N[C@H](C(=O)Nc2cccc(S(=O)(=O)N3CCCC3)c2)C(C)C)c1	none (no result: APP 5UTR inh)
Cc1cc(C)cc(NC(=O)CN2CCC(NC(=O)c3ccccc3F)CC2)c1	none (no result: APP 5UTR inh, Ba/F3 V617F tox, BaF3 tox)
CCn1c2ccccc2c2cc([N+](=O)[O-])ccc21	none
COc1ccc(/C=N/NC(=O)c2ccc3ccccc3c2)cc1OS(=O)(=O)c1ccc(NC(C)=O)cc1	APP 5UTR inh 72
c1cncc(CSc2ccc(-c3cccs3)nn2)c1	BaF3 tox 46.0
Cc1oc(C(=O)Nc2ccc(O)cc2)cc1COc1ccccc1	BaF3 tox 37.2 (no result: aSyn 5UTR inh)
Cc1ccc(N2C(=O)c3ccccc3C2Nc2ccccc2F)nc1 (configuration not stated)	none
Cc1cc(/C=N/n2c(COc3ccccc3C)nc3ccccc3c2=O)c(O)c([N+](=O)[O-])c1	APP 5UTR inh 45
CC1(C)OC(=O)C(=NNc2ccccc2)C(=O)O1	none
COC(=O)c1ccc2c(c1)C(C)(C)C(/C=C/c1ccc(OC)c(OC)c1OC)=[N+]2C	aSyn 5UTR inh 101.6
CC[n+]1cccc(-c2nc3ccccc3s2)c1	Ba/F3 V617F tox 33.7, BaF3 tox 44.0
COc1cccc(C2C3=C(Nc4[nH]n(-c5ccccc5)c(=O)c42)c2ccccc2C3=O)c1 (configuration not stated)	none (no result: aSyn 5UTR inh)
S=C(Nc1ccccc1)N1CCN(Cc2ccccc2)CC1	BaF3 tox 39 (no result: APP 5UTR inh)
Cc1ccc(O)c(N=NC2=C(O)CC(C)(C)CC2=O)c1	aSyn 5UTR inh 64.8
Cc1ccc(C)c(Nc2c([N+](=O)[O-])c(=O)oc3ccccc23)c1	none (no result: APP 5UTR inh)
O=C(Cn1cnc2c(oc3nc4c(cc32)CCCC4)c1=O)Nc1cccc(Cl)c1	aSyn 5UTR inh 66.3 (no result: APP 5UTR inh, Ba/F3 V617F tox, BaF3 tox)
OCCC1CN(C/C=C/c2ccco2)CCN1Cc1ccccc1 (configuration not stated)	none (no result: APP 5UTR inh, Ba/F3 V617F tox, BaF3 tox)
CCOc1ccc(C(=O)Oc2ccc(NC(C)=O)cc2)cc1	aSyn 5UTR inh 80
CCN1CCN(Cc2ccc(NC(=O)Nc3ccccc3Cl)cc2)CC1	none
O=C1CN(C(=O)COC(=O)c2oc3ccccc3c2COc2ccccc2)c2ccccc2N1	APP 5UTR inh 45
OC(CNCCc1ccc(Cl)cc1)COc1ccc2ccccc2c1 (configuration not stated)	none (no result: aSyn 5UTR inh)
CN(C)c1ccc(/C=C2\SC(N3CCCCC3)=NC2=O)cc1	none (no result: APP 5UTR inh, Ba/F3 V617F tox, BaF3 tox)
Cc1cc(NC(=O)c2cccs2)n(-c2nc3ccccc3[nH]2)n1	none
COC(=O)c1cn(C(=O)c2ccc(C)cc2C)c2ccccc12	APP 5UTR inh 53.5
COc1ccc(/C(C)=N/NC(=O)c2cccc(S(=O)(=O)N3CCCC3)c2)c(O)c1	aSyn 5UTR inh 78 (no result: APP 5UTR inh, Ba/F3 V617F tox, BaF3 tox, IEC-6 tox, KLF5 inhibitor)
NC(N)=NS(=O)(=O)c1ccc(NC(=S)NC(=O)Cc2ccc(Cl)cc2)cc1	none (no result: APP 5UTR inh, Ba/F3 V617F tox, BaF3 tox)
Cc1nc2cc(C)c(C)cc2s1	none
Cc1cc(C)c(NC(=O)CNC(=O)COC(=O)C2=COCCO2)c(C)c1	none (no result: APP 5UTR inh, Ba/F3 V617F tox, BaF3 tox, IEC-6 tox, KLF5 inhibitor)
CC(=O)OCCCCCCCCCCC[N+]1(C)CCCCC1	Ba/F3 V617F tox 25, BaF3 tox 51
Cc1ccc(NC2=C(Cl)C(=O)c3ccccc3C2=O)cc1	APP 5UTR inh 96, aSyn 5UTR inh inconclusive
C/C(=N/NC(=O)c1cccs1)c1c(C)[nH]n(-c2nc3ccccc3s2)c1=O	Ba/F3 V617F tox 48, BaF3 tox 49, IEC-6 tox 42
O=C1C(=O)c2ccc(-c3ccccc3)cc2-c2ccccc21	aSyn 5UTR inh 118.6
Cc1ccc(CNC(=O)c2nccnc2C(=O)O)cc1	none (no result: APP 5UTR inh, Ba/F3 V617F tox, BaF3 tox)
COc1ccc(NC(=O)CC(C)NCCCN2CCCC2=O)cc1 (configuration not stated)	none (no result: APP 5UTR inh, Ba/F3 V617F tox, BaF3 tox)
